Data from PubChem BioAssay (NCI).
Compounds without any hit were thinned out: in the full panel of roughly 83,000, 20% have a hit.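 Single-concentration screen, 48 h exposure, 96-well plates. Endpoint: percent growth. Below 10 = active.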 Unmarked numbers belong to inactive results. Activity calls are given as the source filed them.

Assays:
Experiment in all cases: NCI-60 one-dose screen, 48 h (100 = growth as untreated, 0 = no growth, -100 = all killed)
Details in all cases: 10 µM unless noted
[1] = system: NCI-H23 lung
[2] = system: NCI-H226 lung
[3] = system: NCI-H322M lung
[4] = system: HOP-62 NSCLC
[5] = system: NCI-H460 lung
[6] = system: HOP-92 NSCLC
[7] = system: NCI-H522 lung
[8] = system: A549/ATCC NSCLC
[9] = system: 786-0 renal
[10] = system: COLO 205 colon

SMILES | growth [1] | growth [2] | growth [3] | growth [4] | growth [5] | growth [6] | growth [7] | growth [8] | growth [9] | growth [10]
N#Cc1nc(-c2ccc(F)cc2)oc1S(=O)(=O)N1CCCCC1 | 65.7% | 79% | 94.3% | 102% | 101% | 78.9% | -14.8% (active) | 103% | 86.4% | -13.2% (active)
COc1cc2nc3cc([N+](=O)[O-])ccc3c(NCCNCC(C)O)c2cc1OC (stereo not given) | -27.8% (active) | -11.1% (active) | -11.9% (active) | -19.2% (active) | -40.2% (active) | -42.1% (active) | -26.6% (active) | -26.8% (active) | -3.6% (active) | -76.6% (active)
CC(=O)Oc1ccc(/C(=C(\C)c2ccc(Cl)cc2)c2ccc(OCCN3CCCCC3)cc2)cc1 | 46.9% | 70.7% | 84.7% | 52.8% | 20.2% | 49.4% | 21.2% | 31.7% | -35.5% (active) | -52.4% (active)
COc1ccc(NC(=O)c2sc3nc(C)c(C(=O)/C=C/c4ccccc4)cc3c2N)cc1 | 63% | 65.6% | 13.1% | 60.8% | 6.63% (active) | 109% | 41.7% | 34% | 2.08% (active) | 72.8%
Oc1c(I)cc(I)cc1CNCc1ccccn1 | 52.4% | 62.5% | 40.1% | 28.3% | 19.9% | 63.2% | 4.61% (active) | 23.6% | 36.1% | 74.1%
CCN(CC)CCn1c2ccc(O)cc2c2sc3cc(O)ccc3c(=O)c21 | 25.8% | 68.2% | 30% | 38.4% | 8.46% (active) | 60.5% | 35.1% | 21.6% | 27% | 30.3%
C1CCC([PH+](C2CCCCC2)C2CCCCC2[PH+](C2CCCCC2)C2CCCCC2)CC1.[Au].[CH-]1CCCCC1C1CCCC[N-]1 (stereo not given) | -31% (active) | -35.1% (active) | -52% (active) | -39.9% (active) | -69.8% (active) | -38.5% (active) | -51% (active) | -56.8% (active) | -64.6% (active) | -62% (active)
Cn1ccnc1C(=O)/C=C/c1ccc(CC(=O)Nc2cc(C(F)(F)F)cc(C(F)(F)F)c2)cc1 | 85.4% | 91.4% | 73.2% | 85.9% | 55.3% | 87% | 77.4% | 60.1% | 65.6% | 98.3%
O=[N+]([O-])c1cccc(-c2nc3cc4nc5ccccc5[nH]c4cc3n2)c1 | 90.1% | 105% | 97.7% | 95.7% | 112% | 113% | 92.6% | 92.6% | 91.9% | 114%
COC(=O)CC[C@@H]1O[C@@H](c2cccc(C(F)(F)F)c2)[C@@H](O)[C@H]1O | 94.2% | 103% | 103% | 103% | 102% | 84.3% | 98.6% | 107% | 103% | 108%
Cn1c(=O)c2nc(/C=C/c3ccccc3)c(=O)[nH]c2n(C)c1=S | 100% | 101% | 99.7% | 100% | 103% | 98.1% | 102% | 107% | 99.8% | 121%
CC/C(=C(/c1ccc(Cl)cc1)c1ccc(OCCN2CCCCC2)cc1)c1ccc(OC)cc1 | 50.8% | 81.3% | 81% | 86.8% | 32% | 57% | 65.1% | 56.1% | 52% | 40.4%
COc1ccc(Nc2ncc(Br)c(NCCCNC(=O)c3cccs3)n2)cc1 | 39.2% | 33.1% | 56.5% | 22.6% | 25.1% | 30% | 61.3% | 42.9% | 34.3% | 33.2%
Cn1ccc(=O)c(C(=O)Nc2nsc3ccc([N+](=O)[O-])cc23)c1 | 91.3% | 76.7% | 45.2% | 96.4% | 48.2% | 41.2% | 53.3% | 74.9% | 56.2% | 76.9%
Nc1nc2ccccc2c2c(=O)c3cccc(Cl)c3sc12 | 80.3% | 94.4% | 89.1% | 81.8% | 61.5% | 101% | 93.3% | 76.8% | 96.2% | 57.2%
CCN1C(=O)N(CC)C2C1NN=c1s/c(=C\c3ccccc3F)c(=O)n12 (stereo not given) | 31.9% | 48.5% | 42.6% | 35.1% | 2.31% (active) | 40.3% | -8.42% (active) | 7.92% (active) | 20.6% | -9.98% (active)
CN1CCc2nc3sc(C(N)=O)c(N)c3c(-c3cccs3)c2C1 | 36.2% | 16.3% | 40.7% | 23.3% | 30.4% | -7.38% (active) | 38.9% | 24.1% | 9.22% (active) | 7.02% (active)
O=C(Nc1nc2ccc(C(=O)N3CCN(/C=C/c4ccccc4)CC3)cc2s1)c1ccc(NCCc2ccccc2)c([N+](=O)[O-])c1 | 51% | 62.1% | 82.8% | 58.4% | 16.5% | 51.8% | 48.3% | 55.2% | 69.7% | 18.5%
O=C(OC(CO)C(=O)NC12CC3CC(CC(C3)C1)C2)c1ccc(Cl)cc1 (stereo not given) | 105% | 92.4% | 102% | 103% | 107% | 87.2% | 99.3% | 97.2% | 101% | 110%
CN(C)CC1CCC(CN(C)C)C1=O (stereo not given) | 114% | 101% | 110% | 106% | 111% | 100% | 95.3% | 110% | 102% | 103%
CC(C)=CC(=O)OCC(=O)O[C@@H]1C[C@]2(C(C)C)O[C@@]1(C)[C@@H]1CC[C@@H](C)[C@H]1[C@@H]2OC(=O)/C=C/c1ccccc1 | 76% | 55.5% | 90.7% | 96.7% | 93.5% | 61% | 70.4% | 83.4% | 66% | 106%
Nc1c(C(=O)Nc2ccccc2F)sc2nc3c(cc12)CCCC3 | 51.2% | 63.5% | 63.1% | 23.7% | 12% | 11.9% | 23% | 39.5% | 33.2% | 13%
CC(C)c1ccc(C(=O)Nc2sc3c(c2C(N)=O)CCC(=O)C3)cc1 | -7.38% (active) | 50.9% | 69.4% | 26.2% | 1.37% (active) | -32% (active) | -55.8% (active) | 16.8% | 19.7% | -43.6% (active)
O=C(CN1C(=O)S/C(=C\c2ccccc2)C1=O)Nc1ncc(Cc2ccccc2Cl)s1 | 102% | 95.7% | 95.9% | 103% | 110% | 108% | 81% | 98.6% | 107% | 113%
C[C@@H](CO)[C@@H]1CCC=C2CC[C@]3(C)[C@H](CC[C@@H]4[C@@]5(C)CCCNC(C)(C)[C@@H]5CC[C@]43C)[C@H]21 | 67.9% | 94.6% | 78.3% | 91.1% | -67.1% (active) | 75.7% | 82.1% | 47% | 70% | -56.8% (active)
O=C(Nc1nc2cc(C(=O)N3CCN(C(c4ccccc4)c4ccccc4)CC3)ccc2o1)c1ccc(NC2CCCCC2)c([N+](=O)[O-])c1 | 69.5% | 65.1% | 59.4% | 47.4% | 46.8% | 73.3% | 64.2% | 56.1% | 53.6% | 79.7%
